Measurements as given in PubChem BioAssay (NCI).
About 83,000 compounds went through this panel and 20% of them were active in at least one assay; those are over-represented in the sample as a whole.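 The endpoint reported here, percent growth, reads 100 for growth as untreated, 0 for no net growth and -100 for all cells dead.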 A number with no mark means an inactive call. Calls of active or inactive are those of the source. Rule for the calls: active = growth percent below 10; inactive = the rest.

What was measured:
Assay in all cases: NCI-60 one-dose screen, 48 h (100 = growth as untreated, 0 = no growth, -100 = all killed)
[1] = tested on: SK-MEL-2 melanoma; conditions: 10 µM unless noted
[2] = tested on: EKVX NSCLC; conditions: 10 µM unless noted
[3] = tested on: SN12C renal; conditions: 10 µM unless noted
[4] = tested on: UO-31 renal; conditions: 10 µM unless noted
[5] = tested on: TK-10 renal; conditions: 10 µM unless noted
[6] = tested on: ACHN renal; conditions: 10 µM unless noted
[7] = tested on: A498 renal; conditions: 10 µM unless noted
[8] = tested on: CCRF-CEM leukemia; conditions: 10 µM unless noted
[9] = tested on: MOLT-4 leukemia; conditions: 10 µM unless noted
[10] = tested on: SR leukemia; conditions: 10 µM unless noted
[11] = tested on: RPMI-8226 leukemia; conditions: 10 µM unless noted
[12] = tested on: OVCAR-8 ovarian; conditions: 10 µM unless noted
[13] = tested on: OVCAR-5 ovarian; conditions: 10 µM unless noted
[14] = tested on: OVCAR-4 ovarian; conditions: 10 µM
[15] = tested on: IGROV1 ovarian; conditions: 10 µM unless noted
[16] = tested on: OVCAR-3 ovarian; conditions: 10 µM unless noted
[17] = tested on: HS 578T breast; conditions: 10 µM unless noted
[18] = tested on: NCI/ADR-RES ovarian; conditions: 10 µM unless noted
[19] = tested on: SK-OV-3 ovarian; conditions: 10 µM unless noted
[20] = tested on: CAKI-1 renal; conditions: 10 µM unless noted

| Structure (SMILES) | growth [1] | growth [2] | growth [3] [%] | growth [4] | growth [5] | growth [6] | growth [7] | growth [8] | growth [9] | growth [10] | growth [11] | growth [12] | growth [13] | growth [14] [%] | growth [15] | growth [16] | growth [17] | growth [18] | growth [19] | growth [20] |
| --- | --- | --- | --- | --- | --- | --- | --- | --- | --- | --- | --- | --- | --- | --- | --- | --- | --- | --- | --- | --- |
| CCCc1cc2cc(-n3nc(C)c4c3CC(C)(C)CC4=O)cc(NC3CCSCC3)c2c(=O)[nH]1 | 71.6% | 76.4% | 39.8 | 61% | 43.4% | 38.5% | 71.4% | 100% | 49.8% | 33.8% | 49.9% | 79% | 97% | 97.5 | 74.1% | 87% | 79.2% | 82.2% | – | – |
| NC1=NC(=O)NC1(c1ccccc1)c1ccccc1 | 68.2% | 111% | 88.1 | 96.3% | 92% | 95.8% | 87.6% | 86.2% | 87.6% | 97.9% | 94.3% | 97.7% | 83.2% | 105 | – | 105% | 98.3% | 106% | 92.7% | – |
| CC(C)[C@H]1COC(=O)N1[C@@H]1C(=O)N([C@@H](CCC(=O)N2CCN(C3CCCC3)CC2)C(=O)N[C@@H]2CCCc3ccccc32)[C@@H]1/C=C/c1cccc(Cl)c1 | 60% | 58.8% | 59.6 | 43.5% | 54.2% | 57.8% | 27.9% | 42% | 24.1% | 19.2% | 22.2% | 74.5% | 105% | 68.3 | 48.4% | 69% | 64.3% | 64.1% | 88.1% | – |
| CN(C)c1ccc(N=Nc2ccc3ccccc3c2)cc1 | 98.7% | 83.5% | 87 | 57% | 91.4% | 87.8% | 88.5% | 72% | 80.8% | 61.8% | 79.7% | 98.2% | 104% | 76.7 | 77.8% | 88.7% | 98.4% | 98.1% | 96% | – |
| c1nc(N2CCOCC2)c2[nH]ccc2n1 | 96% | 103% | 104 | 87.6% | 95.3% | 109% | 96.3% | – | 94% | 92% | 94.1% | 106% | 116% | 106 | 112% | 118% | 96.7% | – | 110% | – |
| CCOC(=O)CCC[P+](c1ccccc1)(c1ccccc1)c1ccccc1 | 85.4% | 75.5% | 82 | 87.5% | 95.9% | 97.9% | 86.3% | 72.6% | 72% | 59.5% | 41.9% | 82.2% | 95.1% | 81.7 | 65.8% | 45.9% | 92.9% | 105% | 98.9% | – |
| Cn1ncc2c(Nc3ccc(O)cc3)nc(Cl)nc21 | 106% | 87.8% | 96.8 | 84% | 102% | 88% | 111% | 92.1% | 94.2% | 75.3% | 79.4% | 104% | 105% | 105 | 92.9% | 117% | 102% | 97.3% | 105% | – |
| CCCOc1ccc(-c2nc(-c3ccc(N)cc3)cs2)cc1 | 107% | 95.6% | – | 77.1% | 125% | 97.1% | 215% | 85.6% | 116% | 73.9% | 96.6% | 87% | 108% | 100 | 94.8% | 145% | 130% | 97.9% | 105% | 79.3% |
| CN(C)CCCNc1nc(-c2cccc(C(Cl)(Cl)Cl)c2)nc(C(Cl)(Cl)Cl)n1 | 99% | – | 102 | 83.5% | 115% | 108% | 65.9% | 98.3% | 84.4% | 77.8% | 99.5% | 101% | 106% | 107 | 94.4% | 117% | 91.8% | – | 111% | 98.2% |
| Cc1ccc(Oc2c(/C=N/NC(=O)Cn3c(=O)sc4ccccc43)c(C)nn2-c2ccccc2)cc1 | 75.5% | 38% | – | 25.8% | 62.4% | 43.2% | 78.2% | 40.8% | 8.72% (active) | 41.8% | 32.8% | 54.8% | 74.1% | 46.2 | 44.4% | 54.2% | 63.2% | 50.2% | 66.6% | 28.8% |
| CC(C)c1ccc(C(=O)Nc2nc3ccc(O)cc3s2)cc1 | 78% | 37.4% | – | 22.1% | 70.3% | 21.3% | 38% | 29.2% | 13.5% | 17.1% | 28.9% | 40.6% | 40.6% | 33.9 | 49.1% | 54.1% | 72.3% | 25.7% | 89.2% | -5.74% (active) |
| COC(=O)C(=Cc1ccccc1[N+](=O)[O-])C(=O)OC | 73.5% | 51.4% | – | 31.2% | 14.7% | 48.7% | 69.1% | -1.09% (active) | 4.68% (active) | -22.3% (active) | -18.6% (active) | 49.8% | 56.6% | 21.6 | 37.9% | -17.9% (active) | 34.5% | 21.9% | 69.7% | 31.2% |
| NS(=O)(=O)c1ccc(CCN2C(=O)/C(=C\c3ccccc3)C=C2c2ccc(Cl)cc2)cc1 | 102% | 88.5% | – | 65.8% | 113% | 97% | – | 101% | – | 103% | 98.3% | 98.2% | 99.4% | 95.4 | 91.9% | 96.9% | 93.9% | 107% | – | 65.1% |
| CC1(C)C(=O)/C(=C\c2cccnc2)C[C@]2(C)[C@H]3CC[C@@H]4[C@H]5[C@H](C(=O)/C=C/c6cccnc6)CC[C@]5(C(=O)O)CC[C@@]4(C)[C@]3(C)CC[C@@H]12 | -55.1% [100 µM] (active) | -73% [100 µM] (active) | – | -32.9% [100 µM] (active) | -89.5% [100 µM] (active) | -71.1% [100 µM] (active) | -77.5% [100 µM] (active) | -6.59% [100 µM] (active) | 4.49% [100 µM] (active) | 25.8% [100 µM] | -27% [100 µM] (active) | 0.147% [100 µM] (active) | -49% [100 µM] (active) | – | -34.3% [100 µM] (active) | -75.4% [100 µM] (active) | -0.172% [100 µM] (active) | -1.33% [100 µM] (active) | -68.5% [100 µM] (active) | -66% [100 µM] (active) |
| CCCCC1COc2cccc3c2N1C=C/C3=C\C(=O)n1ccc2ccccc21 (stereo unspecified) | 70.7% | 82.9% | – | 57.5% | 118% | 88.5% | 70.1% | 67% | 40.9% | 16.5% | 65.7% | 91.8% | 94.5% | 65.2 | 70.2% | 68.4% | 88% | 67.2% | 77.1% | 41% |
